The values that follow come from PubChem BioAssay.

A short description of assay [1]: P. berghei load reduction in hepatocytes – cell-based, HepG2, luciferase luminescence, HepG2 viability, primary screen (AID 624349; in the data active means parasite load remaining mostly below about 12%, no sharp cut-off; inactive means mostly above about 10%;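 further: 100% = mean of DMSO negative control wells on the same plate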). Particulars: P. berghei liver stage in HepG2, luciferase luminescence, concentration not given here; parasite load remaining: stronger effect = lower value; viability: measured here: HepG2 viability without parasites.
A short description of assay [2]: signal quenchers or enhancers, Cy5 substrate/SSB – biochemical, NIH Clinical Collection, E. coli SSB, artefact control for HCV NS3 helicase inhibitor project (AID 743268). As to conditions: Cy5-oligo bound E. coli SSB, fluorescence interference.
Assay [3] has as its system Hepatitis C virus NS3 helicase. Nature of the assay: blockers of NS3h binding to DNA – biochemical, fluorescence polarization, NIH Clinical Collection, primary screen (AID 743270). Particulars: NS3 helicase binding to Cy5-dT15 DNA, stronger effect = higher value, concentration not given here.
Assay [4] has as its target Single-stranded DNA-binding protein (Escherichia coli (strain K12)) (UniProt P0AGE0). Nature of the assay: SSB-ssDNA binding inhibitors – biochemical, fluorescence polarization, NIH Clinical Collection, counter-screen for HCV NS3 helicase inhibitor project (AID 743271; in the data active means inhibition above about 28%). As to conditions: E. coli SSB-DNA binding, stronger effect = higher value, concentration not given here. Background: Polarisation of emitted light reports the rotation of a fluorescent probe.

Assay [5] in a line: compounds distorting NS3 helicase fluorescence signal – biochemical, NIH Clinical Collection, artefact control for HCV NS3 helicase inhibitor project (AID 743272).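 Further: HCV NS3 helicase with a Cy5 labelled single stranded DNA probe.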 Particulars: fluorescence interference counterscreen, HCV NS3 helicase assay; stronger effect = lower value.
Assay [6] can be described thus: Wnt pathway potentiators raising nuclear beta-catenin – imaging, WNT3A-conditioned medium, mouse C2C12, NPC library, primary screen (AID 1117326; in the data active means nuclear beta-catenin stimulation mostly above about 4.2%, no sharp cut-off; inactive means mostly below about 10%). As to conditions: stronger effect = higher value.
Assay [7] is described as follows: stimulators of insulin release from INS-1E, primary screen, cell-based, 5 mM glucose, NPC library (AID 1117329;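 active means compound raises insulin release from rat beta cells at 5 mM glucose, no numeric limit stated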). As to conditions: rat INS-1E insulin secretion, at 10 µM, stronger effect = higher value.
The nature of assay [8]: growth inhibition of GSK3B-pretreated HCT116 cells – cell-based, CellTiter-Glo, 0.2 to 20 µM (AID 1117336;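 active means compounds lowering colon cancer cell viability after pretreatment blocking the GSK3B kinase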). Particulars: HCT116 viability after GSK3B inhibitor, at 20 µM, stronger effect = higher value.
The nature of assay [9]: inhibition of endothelial tube formation, primary screen, imaging, VEGF stimulated, CD31 staining, tube area, NPC library (AID 1117340;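 active means compound that reduces growth-factor-driven endothelial tube area in a mixed cell culture, no cutoff stated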). As to conditions: VEGF-stimulated ADSC/ECFC co-culture, at 10 µM, stronger effect = higher value.
A short description of assay [10]: GLP1 release stimulators, primary, NCI-H716, NPC library (AID 1117341;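 active means compound raises GLP1 secretion from the human gut endocrine cells, with no numeric limit stated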). Particulars: NCI-H716 cells, at 10 µM, stronger effect = higher value.
Assay [11] can be described thus: HCT116 colon cancer cell growth inhibition, primary screen, CellTiter-Glo luminescence, NPC library (AID 1117342;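 active means compounds that lower survival of HCT116 colon cancer cells in the luminescence readout, no numeric limit stated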). As to conditions: at 20 µM (top of the series).
A short description of assay [12]: reduced SW480 viability measured with CellTiter-Glo, NPC library, primary (AID 1117343;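 active means compounds that lower viability of the colon cancer cells in the luminescence readout, with no numeric limit stated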). Particulars: CellTiter-Glo luminescence; at 20 µM (top of the series). (In general: In ATP-based viability assays light output follows the ATP content of the culture.)
Assay [13] in a line: NPC library primary testing for decreased DLD-1 cell viability via CellTiter-Glo (AID 1117346;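 active means compounds that lower survival of DLD-1 colon cancer cells in the luminescence readout, no cutoff given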). Particulars: DLD-1 viability, CellTiter-Glo luminescence; at 20 µM (top of the series).
Assay [14] concerns the target 6-phosphogluconate dehydrogenase, decarboxylating (Homo sapiens) (UniProt P52209). Nature of the assay: inhibition of human phosphogluconate dehydrogenase – biochemical, recombinant enzyme, NADPH absorbance, primary screen (AID 1159550;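 active means at least 20% inhibition of 6-phosphogluconate dehydrogenase activity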). Particulars: recombinant 6PGD, NADPH absorbance 341 nm; at 10 µM; stronger effect = higher value.
Assay [15] is described as follows: viability loss with induced miR-34 in A549 – imaging, A549 dox-inducible miR-34, nuclei and caspase counts, primary screen (AID 1347080;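 active means compounds whose cell count with miR-34 switched on is under 0.7 times the count with it off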). Particulars: A549 miR-34 inducible, Hoechst nuclei count, 48 h.
Assay [16] in a line: MELAS cybrid and Rieske KO viability enhancers – cell-based, MELAS cybrids, Rieske KO mouse fibroblasts, CellTiter-Glo, primary screen (AID 1508586;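 active means mean z-score across replicates of 1.96 or higher in either the MELAS or the Rieske mutant cell line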;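 further: z relative to plate mean and SD of compound and empty wells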). As to conditions: low glucose.
For assay [17], the target named is NAD(+) hydrolase SARM1 (Homo sapiens) (UniProt Q6SZW1). The assay is described as follows: blocking NAD cleavage by SARM1 SAM-TIR – cell lysate, NAD-Glo luminescence (AID 1508614;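 active means compound whose remaining NAD level is above about 45 nM, limit read from the data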). As to conditions: SAM-TIR HEK293T lysate NADase, at 1 µM, stronger effect = higher value.
Assay [18] addresses Mitogen-activated protein kinase 7 (Homo sapiens) (UniProt Q13164). Nature of the assay: Gal4-ERK5 driven luciferase induction – cell-based, HTS, primary screen (AID 1508626;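 active means luciferase signal above three times the same-plate solvent-only control wells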;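 further: luciferase driven by Gal4-ERK5 fusion binding five Gal4 sites before minimal TATA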). Particulars: HeLa Gal4-ERK5 transactivation, 18 h, at 5 µM, stronger effect = higher value.
Assay [19] deals with F380Y. The assay is described as follows: BK channel mutant inhibitors and activators – cell-based, U2OS BacMam, thallium flux, beta subunits, selectivity assay, profiling panel (AID 1259406;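 active means thallium flux through the channel raised or lowered by more than 3 SD from vehicle-only wells, actives on both sides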;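 further: initial slope of Thallos dye fluorescence rise after thallium is added; log ratio against the mean of 0.3% DMSO vehicle wells on the same plate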). As to conditions: U2OS BacMam BK variants, at 30 µM.
Assay [20] in a line: EMT-state selective cytotoxicity in co-culture – imaging, PC-3E GFP, TEM4-18 mCherry, primary screen (AID 1345086;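 active means compounds killing one labelled cell type while sparing the other, by normalised counts and ratio limits, not self-fluorescent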;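 on all read-outs here: cells exposed to compound for 72 h before imaging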;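 on red/green cell ratio (normalised): normalised mesenchymal count divided by normalised epithelial count so high means epithelial killing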). Particulars: PC-3E GFP / TEM4-18 mCherry co-culture, imaging cell counts, at 1 µM; for red/green cell ratio (normalised): actives lie on both sides, counts scaled to control wells, 1 = unselective.
The mark [21] stands for this setting: MELAS cybrid survival, CellTiter-Glo 48 h, stronger effect = higher value.
[22] abbreviates: Rieske KO mouse fibroblast survival, CellTiter-Glo 72 h.
Where [23] appears, read: measured here: epithelial PC-3E GFP cell survival.
The mark [24] stands for this setting: measured here: mesenchymal TEM4-18 mCherry cell survival.

“And” between values parts separate entries of the source, which are not always exact repeats. Identical values can stand only once. The source made the active and inactive calls. Unless noted, how the calls were made is not given here.

Chain of 6-phosphogluconate dehydrogenase, decarboxylating (Homo sapiens) (P52209 whole entry, looked up): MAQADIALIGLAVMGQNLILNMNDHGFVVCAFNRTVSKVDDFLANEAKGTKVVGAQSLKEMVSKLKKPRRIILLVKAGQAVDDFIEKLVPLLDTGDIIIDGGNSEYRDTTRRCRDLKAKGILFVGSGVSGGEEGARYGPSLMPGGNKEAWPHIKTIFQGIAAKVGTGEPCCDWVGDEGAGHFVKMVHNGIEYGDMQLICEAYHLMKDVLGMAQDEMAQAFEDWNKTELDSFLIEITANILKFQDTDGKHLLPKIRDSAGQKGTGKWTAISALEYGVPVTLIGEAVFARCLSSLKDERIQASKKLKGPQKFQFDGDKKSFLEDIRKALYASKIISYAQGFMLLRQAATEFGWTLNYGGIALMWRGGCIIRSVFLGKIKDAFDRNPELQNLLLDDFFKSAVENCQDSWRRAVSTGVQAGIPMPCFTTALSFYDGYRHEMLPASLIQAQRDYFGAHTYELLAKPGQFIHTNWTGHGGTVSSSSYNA
Chain of Mitogen-activated protein kinase 7 (Homo sapiens) (Q13164 whole entry, looked up, the tested form may be a part): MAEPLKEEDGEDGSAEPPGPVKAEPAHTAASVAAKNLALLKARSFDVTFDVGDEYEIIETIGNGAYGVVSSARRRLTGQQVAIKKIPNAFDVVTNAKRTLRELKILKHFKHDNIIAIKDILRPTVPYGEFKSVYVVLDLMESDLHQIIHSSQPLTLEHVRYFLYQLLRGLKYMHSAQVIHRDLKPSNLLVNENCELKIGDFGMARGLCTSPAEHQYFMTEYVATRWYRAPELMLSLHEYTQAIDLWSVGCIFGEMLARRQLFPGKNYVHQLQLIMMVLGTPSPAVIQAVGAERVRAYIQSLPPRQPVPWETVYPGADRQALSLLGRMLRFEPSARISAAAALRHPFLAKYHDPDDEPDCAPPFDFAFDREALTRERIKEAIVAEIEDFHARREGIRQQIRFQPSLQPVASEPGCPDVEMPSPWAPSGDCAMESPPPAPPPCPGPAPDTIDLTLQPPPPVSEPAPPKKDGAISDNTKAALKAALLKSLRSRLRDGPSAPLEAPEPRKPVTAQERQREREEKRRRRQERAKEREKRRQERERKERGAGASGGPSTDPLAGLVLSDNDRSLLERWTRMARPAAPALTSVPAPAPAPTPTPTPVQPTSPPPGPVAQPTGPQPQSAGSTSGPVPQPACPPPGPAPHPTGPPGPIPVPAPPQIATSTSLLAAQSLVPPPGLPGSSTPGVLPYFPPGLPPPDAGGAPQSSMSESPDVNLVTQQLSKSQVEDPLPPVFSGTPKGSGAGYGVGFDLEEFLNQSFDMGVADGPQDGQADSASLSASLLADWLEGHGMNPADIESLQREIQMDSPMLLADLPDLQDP
Chain of NAD(+) hydrolase SARM1 (Homo sapiens) (Q6SZW1 whole entry, looked up, the tested form may be a part): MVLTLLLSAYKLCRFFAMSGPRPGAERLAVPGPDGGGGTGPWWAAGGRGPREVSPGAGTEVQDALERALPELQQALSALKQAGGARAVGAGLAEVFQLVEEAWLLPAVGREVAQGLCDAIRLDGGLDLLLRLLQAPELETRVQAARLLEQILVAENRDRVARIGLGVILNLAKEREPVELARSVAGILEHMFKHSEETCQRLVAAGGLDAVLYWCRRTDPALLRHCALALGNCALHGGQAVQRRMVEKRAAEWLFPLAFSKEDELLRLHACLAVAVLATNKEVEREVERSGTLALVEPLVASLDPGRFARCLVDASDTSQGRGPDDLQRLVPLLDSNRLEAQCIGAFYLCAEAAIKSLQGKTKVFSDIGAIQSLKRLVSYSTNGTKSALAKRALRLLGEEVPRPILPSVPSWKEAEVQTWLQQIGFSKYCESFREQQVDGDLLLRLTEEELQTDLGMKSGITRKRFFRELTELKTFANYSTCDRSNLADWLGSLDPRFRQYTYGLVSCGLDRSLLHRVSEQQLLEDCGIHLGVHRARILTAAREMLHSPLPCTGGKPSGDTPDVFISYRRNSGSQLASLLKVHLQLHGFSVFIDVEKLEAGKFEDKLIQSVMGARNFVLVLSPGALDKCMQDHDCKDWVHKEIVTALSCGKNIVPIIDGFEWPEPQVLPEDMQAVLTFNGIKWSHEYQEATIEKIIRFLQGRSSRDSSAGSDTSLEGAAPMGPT

Regarding `CC[C@H](C)C(=O)O[C@H]1C[C@H](O)C=C2C=C[C@H](C)[C@H](CC[C@@H](O)C[C@@H](O)CC(=O)O)[C@H]21`, the parasite load remaining in assay [1] is 98.4% (inactive). Moreover, the viability in [1] worked out at 77.5%. The fluorescence ratio in assay [2] is 1.01 (inactive); in [5] it was 1 (inactive). Moreover, the inhibition in assay [3] was -3.56% (inactive); in [4], -3.18% (inactive); in assay [14], -4.46% (inactive). Also, the nuclear beta-catenin stimulation in assay [6] (at 10 µM) is -0.7% (inactive); in assay [6] (stimulation, at 2 µM), -0.3%. Moreover, in assay [7], the insulin secretion stimulation is 0.2% (inactive). Further, the viability decrease in assay [8] was -15.6% (inactive). Further, the tube area decrease in assay [9] was 22% (inactive). For the same molecule, the GLP1 secretion stimulation in assay [10] is -3.6% (inactive). Also, the inhibition of viability in assay [11] is 12.4% (inactive). Besides, the viability decrease (inhibition) was 2.3% (inactive) in assay [12] and 5.1% (inactive) in assay [13]. For the same molecule, the fold change in assay [15] (stronger effect = lower value, cell number ratio, induced over uninduced) is 0.972 (inactive); in [15] (measured here: relative caspase fold change +Dox/-Dox), 0.983. Further, the cell count stood at 9020 in [15] (measured here: total cells with miR-34 induction, stronger effect = lower value) and 9270 in assay [15] (measured here: total cells without miR-34 induction). In addition, the z-score in [16] (setting [21]) is -0.583 (inactive); in assay [16] (setting [22]), -1.06. For the same molecule, the remaining NAD in assay [17] was 10 nM (inactive). The luciferase signal in assay [18] was 36 AU (inactive). In addition, in assay [19], the log fold change Tl+ flux was -0.00852 (inactive).

For `CCCN(CCC)S(=O)(=O)c1ccc(C(=O)O)cc1`, the fluorescence ratio in assay [2] is 1.02 (inactive); in [5], 0.94 (inactive). For the same molecule, the inhibition in assay [3] was -3.18% (inactive); in assay [4], -0.48% (inactive); in [14], 0.15% (inactive). In addition, the nuclear beta-catenin stimulation was -1.3% (inactive) in assay [6] (at 10 µM) and -0.2% in assay [6] (stimulation, at 2 µM). Moreover, the insulin secretion stimulation in assay [7] is 0.5% (inactive). In [8], the viability decrease was -23.6% (inactive). For the same molecule, the tube area decrease in assay [9] was -14.2% (inactive). Also, in assay [10], the GLP1 secretion stimulation was -0.7% (inactive). Also, in assay [11], the inhibition of viability is 12.4% (inactive). For the same molecule, the figures for the viability decrease (inhibition) in [12] and in assay [13] were 14.9% (inactive) and -10.5% (inactive), respectively. In addition, the red/green cell ratio (normalised) in assay [20] is 1.43 (inactive). In addition, the normalised cell number amounted to 0.78 in assay [20] (setting [23]) and 1.12 in assay [20] (setting [24]). Further, the z-score in assay [16] (setting [21]) was -0.112 (inactive) and 0.174 (inactive); in assay [16] (setting [22]), -0.203 and 0.258. In addition, in assay [17], the remaining NAD is 10 nM (inactive). Besides, in assay [18], the luciferase signal is 80 AU (inactive). In addition, the log fold change Tl+ flux in [19] was -0.012 (inactive).

Regarding `C[C@@H]1O[C@@H](OC[C@H]2O[C@@H](Oc3c(-c4ccc(O)c(O)c4)oc4cc(O)cc(O)c4c3=O)[C@H](O)[C@@H](O)[C@@H]2O)[C@H](O)[C@H](O)[C@H]1O`, the parasite load remaining in [1] was 117% (inactive). Besides, in assay [1], the viability was determined as 84.5%. Further, the results for the fluorescence ratio in assay [2] and in assay [5] were 0.95 (inactive) and 1.02 (inactive), respectively. Moreover, the inhibition in [3] was 5.94% (inactive); in [4] it was 11.4% (inactive); in [14], 4.58% (inactive). The nuclear beta-catenin stimulation in assay [6] (at 10 µM) was 0% (inactive); in assay [6] (stimulation, at 2 µM), 1.9%. The insulin secretion stimulation in assay [7] is 0.6% (inactive). Moreover, the viability decrease in assay [8] is 56% (active). Further, in assay [9], the tube area decrease was 4.5% (inactive). Also, the GLP1 secretion stimulation in [10] is -1.2% (inactive). Besides, in assay [11], the inhibition of viability was 70.9% (active). The figures for the viability decrease (inhibition) in assay [12] and in assay [13] were 59.4% (active) and 44.7% (inactive), respectively. Also, in assay [17], the remaining NAD was 10 nM (inactive). Also, the log fold change Tl+ flux in assay [19] is -0.0319 (inactive).

With `CCS(=O)(=O)CCn1c([N+](=O)[O-])cnc1C`, the values for the fluorescence ratio in [2] and in assay [5] were 0.97 (inactive) and 0.92 (inactive), respectively. Further, the results for the inhibition in assay [3], in [4] and in assay [14] were -0.22% (inactive), 1.18% (inactive) and -3.03% (inactive), respectively. Also, the nuclear beta-catenin stimulation was 0.7% (inactive) in assay [6] (at 10 µM) and 0.6% in assay [6] (stimulation, at 2 µM). Moreover, in [7], the insulin secretion stimulation was -2% (inactive). The viability decrease in assay [8] was -16.5% (inactive). The tube area decrease in [9] is -0.1% (inactive). The GLP1 secretion stimulation in assay [10] was 2.3% (inactive). In addition, in [11], the inhibition of viability was 6.2% (inactive). For the same molecule, the viability decrease (inhibition) in assay [12] was -14.6% (inactive); in [13], -1.25% (inactive). Also, in assay [20], the red/green cell ratio (normalised) was 0.88 (inactive). Also, the normalised cell number in assay [20] (setting [23]) turned out to be 1.27; in assay [20] (setting [24]), 1.12. Also, the z-score is -0.299 (inactive) and 0.791 (inactive) and -0.0778 (inactive) in assay [16] (setting [21]); -0.288 and 0.13 and -0.654 in assay [16] (setting [22]). Also, in assay [17], the remaining NAD was 10 nM (inactive). The luciferase signal in [18] is 36 AU (inactive). In addition, the log fold change Tl+ flux in assay [19] is 0.0247 (inactive).

Broadly, the viability is a read-out of living cells in per cent, often relative to untreated cells. As a reminder, the inhibition is the relative decrease from the control value, in per cent.
